# Assay results published in PubChem BioAssay (NCI).
# The panel holds about 83,000 compounds, 20% with a hit somewhere; the sample as a whole holds those more often.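 In brief: 96-well plates, 48 h treatment, single concentration, percent growth endpoint.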 Unmarked numbers belong to inactive results. Activity calls are given as the source filed them. How the source made its calls: active means growth percent below 10; inactive means the rest.
# Assays:
# Assay in all cases: NCI-60 one-dose screen, 48 h (100 = growth as untreated, 0 = no growth, -100 = all killed)
# Conditions in all cases: 10 µM unless noted
# DU-145 prostate = test system: DU-145 prostate
# K-562 leukemia = test system: K-562 leukemia
# MALME-3M melanoma = test system: MALME-3M melanoma
# MDA-MB-231 breast = test system: MDA-MB-231 breast
# RXF 393 renal = test system: RXF 393 renal
# SF-268 CNS = test system: SF-268 CNS
# SF-295 CNS = test system: SF-295 CNS
# SF-539 CNS = test system: SF-539 CNS
# UACC-257 melanoma = test system: UACC-257 melanoma
# M14 melanoma = test system: M14 melanoma
# HCT-15 colon = test system: HCT-15 colon
# HT29 colon = test system: HT29 colon
# SNB-75 CNS = test system: SNB-75 CNS
# SNB-19 CNS = test system: SNB-19 CNS
# U251 CNS = test system: U251 CNS
# PC-3 prostate = test system: PC-3 prostate
# SK-MEL-5 melanoma = test system: SK-MEL-5 melanoma
# UACC-62 melanoma = test system: UACC-62 melanoma
# LOX IMVI melanoma = test system: LOX IMVI melanoma
# SK-MEL-28 melanoma = test system: SK-MEL-28 melanoma
SMILES,growth (DU-145 prostate),growth (K-562 leukemia),growth (MALME-3M melanoma),growth (MDA-MB-231 breast),growth (RXF 393 renal),growth (SF-268 CNS),growth (SF-295 CNS),growth (SF-539 CNS),growth (UACC-257 melanoma),growth (M14 melanoma),growth (HCT-15 colon),growth (HT29 colon),growth (SNB-75 CNS),growth (SNB-19 CNS),growth (U251 CNS),growth (PC-3 prostate),growth (SK-MEL-5 melanoma),growth (UACC-62 melanoma),growth (LOX IMVI melanoma),growth (SK-MEL-28 melanoma)
O=C(Nc1cccc(-n2ccc3c(NC(=O)c4ccccc4)nccc32)c1)c1cc(N2CCOCC2)cc(C(F)(F)F)c1,-20.2% (active),4.28% (active),32%,-16.6% (active),-67.3% (active),8.26% (active),-24.4% (active),-23.2% (active),32%,9.34% (active),3.17% (active),-22.6% (active),39.2%,26.3%,4.89% (active),27.9%,-74.7% (active),17.5%,9.47% (active),38%
CCc1c(C)c2cc3nc(NCc4ccccc4)oc3c(C)c2oc1=O,82.9%,89.5%,51.9%,62.1%,53.9%,65.9%,79.6%,33.5%,87.6%,88.3%,74.7%,60.5%,36.2%,59.2%,54.8%,73.3%,75.9%,47.1%,80.4%,72.9%
CC(CCC(=O)O)[C@H]1CCC2C3C(=O)C[C@@H]4CC(=O)CC[C@]4(C)C3CC(=O)[C@@]21C (stereo not given in full),114%,94.2%,97.5%,90.7%,110%,110%,92.9%,111%,112%,110%,105%,117%,110%,101%,95%,92.8%,105%,93.2%,92.5%,119%
Cc1c(F)cccc1NC(=O)c1sc2nc3c(cc2c1N)CCCCC3,69.1%,12.5%,55%,83.6%,69.5%,83.4%,55.3%,66.9%,52.3%,28.2%,28.5%,15.6%,76.2%,53.9%,56.3%,70.7%,39.2%,27%,50.4%,68.7%
c1ccc(OCC[P+](c2ccccc2)(c2ccccc2)c2ccccc2)cc1,36.4%,17.5%,15.5%,43.6%,51%,20.9%,21.2%,32%,-4.91% (active),32.6%,78%,13%,16.5%,21.5%,14.8%,11.8%,-40.1% (active),8.25% (active),2.69% (active),26.1%
CCCC(=O)Oc1ccc(/C(=C(\C)c2ccc(Cl)cc2)c2ccc(OCCN(CC)CC)cc2)cc1,-22.9% (active),-19.6% (active),-77.5% (active),-40.9% (active),-79.5% (active),-9.12% (active),-75.9% (active),-77.9% (active),-62.2% (active),-71.8% (active),-79.9% (active),-50% (active),-48.1% (active),-38.1% (active),-84.6% (active),-15.4% (active),-99.7% (active),-42.2% (active),-98% (active),-69.8% (active)
O=C(NCCNc1nccc(-c2c(-c3cccc(O)c3)nc3sccn23)n1)c1cccc(C(F)(F)F)c1,91.4%,56.2%,0.753% (active),76.2%,79.9%,86.7%,69.6%,100%,14.4%,17.5%,87.8%,81.1%,73.8%,116%,84.8%,67.3%,52.6%,3.21% (active),53.4%,38.5%
O=C(O)c1cc2ccccc2cc1Nc1ccccc1,113%,98.3%,111%,96.2%,77.7%,99.7%,104%,74.2%,4.2% (active),96.7%,99.4%,117%,102%,94.6%,93.5%,95.7%,69.4%,103%,91.8%,107%
Cn1cnc([N+](=O)[O-])c1N1c2ccncc2Sc2ccncc21,108%,83.2%,84%,85.1%,100%,101%,86.7%,96.3%,101%,101%,99%,137%,233%,94.7%,88.7%,93.3%,91.7%,81%,78.5%,149%
COc1ccc(-c2c(C#N)cnc(N)c2-c2nc3cc(C)c(C)cc3[nH]2)cc1,37.4%,51.6%,45.9%,53.4%,56.6%,57.1%,27.3%,92%,70%,51.2%,60.3%,37.3%,84.2%,67.6%,1.05% (active),57.8%,32.2%,56.1%,59.6%,77%
COc1cc2c(/C=C3/C(=O)Nc4ccc(O)cc43)c(Cl)n(Cc3cc(OC)c(OC)c(OC)c3)c2cc1C,20.4%,-30.7% (active),2.88% (active),61%,-20.9% (active),24%,38.9%,-16.7% (active),20.5%,11.5%,38.1%,10.4%,32.2%,20.2%,32.2%,11.3%,-64.5% (active),36.6%,39.7%,45.2%
Cn1c(I)c(C#C[Si](C)(C)C)c(=O)[nH]c1=O,64.3%,-71.3% (active),-65.9% (active),9.45% (active),-86.3% (active),-8.38% (active),96.2%,96.7%,-36.5% (active),-50.1% (active),-37.6% (active),-60% (active),75.2%,100%,51.5%,4.88% (active),98.3%,11.8%,-69.9% (active),-82% (active)
O=C(Nc1ccc(-n2ccc3c(NC(=O)c4ccccc4)ncnc32)cc1)Nc1ccc(Cl)c(Cl)c1,-12.3% (active),-39.8% (active),7.71% (active),26.7%,-18.2% (active),-20.7% (active),-8.32% (active),-22.6% (active),8.87% (active),12%,0.689% (active),-58.2% (active),-5.84% (active),15.6%,-58.6% (active),-52.3% (active),13.7%,48.5%,45.5%,5.26% (active)
CSc1nc(N)nc2c1ncn2C,108%,95%,104%,109%,116%,98.7%,108%,98.9%,104%,102%,102%,87.1%,96.4%,110%,95.4%,72.5%,100%,102%,92.6%,109%
CC1CCc2cc(F)cc3c(=O)c(C(=O)O)cn1c23 (stereo not given),110%,92.6%,99.9%,82.8%,108%,105%,97.6%,107%,101%,97.6%,105%,116%,109%,93.1%,101%,96.6%,102%,92.8%,69.1%,120%
Oc1ccc(O)c(-[n+]2ccccc2)c1,108%,107%,112%,110%,106%,102%,110%,108%,95.1%,103%,105%,93.6%,104%,100%,97.1%,92.5%,97.7%,103%,95.7%,116%
